Screening results: PubChem BioAssay, National Center for Advancing Translational Sciences (NCATS)
Compounds with a hit are over-represented: about 9.2% of the library has one in this group of screens.
NPC1 prom act: qHTS Assay for NPC1 Promoter Activators; 320,000 tested, 2.4% active; Potency, µM (highest dose often 9.22 µM), for the others: at the top dose activation, hits mostly activators; Huh7 NPC1 promoter luciferase reporter, 24 h; also: % of control where 0% means no effect; nearly all actives have a fitted effect of over 60% in size
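Luciferase expression driven by the NPC1 promoter was measured in stably transfected Huh7 cells after a 24 h compound incubation, using a luciferase reagent and a luminescence read.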
ELG1 genotox: qHTS screen for small molecules that induce genotoxicity in human embryonic kidney (HEK293T) cells expressing luciferase-tagged ELG1. HEK293T ELG1-luciferase reporter, luminescence, 16 h. Potency, µM (series often up to 46 µM), for inactives: at the top dose activity change, positive = activation, actives largely listed as activators. 330,000 tested, 1.3% active. AID 504466, 2011; also: % of control where 0% means no effect; nearly all actives have a fitted effect of over 60% in size
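Cells (2,000/well) expressing the ELG1-luciferase fusion are dosed by pin tool and kept 16 hr at 37 °C, 5% CO2. Signal comes from ONE-Glo luciferase reagent after 30 min at room temperature.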
ELG1 DNA repair: qHTS screen for small molecules that inhibit ELG1-dependent DNA repair in human embryonic kidney (HEK293T) cells expressing luciferase-tagged ELG1; HEK293T ELG1-luciferase reporter, luminescence, 16 h; DNA damage induced by 5-fluorouridine; Potency, µM (doses to about 46.1 µM), without a hit: at the highest dose activity change, negative = inhibition, most hits filed as inhibitors; 330,000 tested, 2.3% active; also: % is scaled to controls: 0 for no effect and ±100 for the full control effect; nearly all actives have a fitted effect of over 55% in size
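Step one: seed 2,000 cells per well. Step two: pin-transfer compound or DMSO alongside 5-fluorouridine. Step three: incubate 16 hr, 37 °C, 5% CO2. Step four: add ONE-Glo, wait 30 min, read luminescence.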
FLuc modulator: qHTS profiling assay for firefly luciferase inhibitor/activator using purifed enzyme and Km concentrations of substrates (counterscreen for miR-21 project); Luciferin 4-monooxygenase (Photinus pyralis), P08659; purified FLuc, Km substrates, luminescence inhibition; Potency, µM (titrated, usually from 57.5 µM), inactives show top-dose activity change, negative = inhibition, most hits filed as inhibitors; 360,000 tested, 6.9% active;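 also: plate controls were vehicle for no effect and reference inhibitor for full effect; nearly all actives have a fitted effect of over 55% in size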
Target sequence (P08659 whole entry, looked up): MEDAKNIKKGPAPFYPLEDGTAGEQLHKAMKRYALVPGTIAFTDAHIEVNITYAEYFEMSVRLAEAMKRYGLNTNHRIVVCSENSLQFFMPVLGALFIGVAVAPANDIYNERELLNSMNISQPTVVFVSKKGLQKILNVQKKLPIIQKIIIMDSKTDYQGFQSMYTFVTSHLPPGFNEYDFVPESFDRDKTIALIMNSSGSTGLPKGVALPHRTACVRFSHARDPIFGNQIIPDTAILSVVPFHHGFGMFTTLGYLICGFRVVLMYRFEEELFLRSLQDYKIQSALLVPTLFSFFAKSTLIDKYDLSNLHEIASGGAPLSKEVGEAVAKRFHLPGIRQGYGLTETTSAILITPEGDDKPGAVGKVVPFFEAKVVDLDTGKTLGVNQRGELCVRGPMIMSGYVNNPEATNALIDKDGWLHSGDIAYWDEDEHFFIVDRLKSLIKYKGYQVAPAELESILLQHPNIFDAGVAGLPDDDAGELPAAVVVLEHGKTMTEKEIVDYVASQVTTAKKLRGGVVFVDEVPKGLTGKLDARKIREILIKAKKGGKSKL
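Purified P. pyralis luciferase (10nM final) with 10uM D-luciferin and 10uM ATP (Km levels) in 50mM Tris acetate pH 7.5, 10mM Mg acetate, 0.01% Tween-20, 0.05% BSA; qHTS 6-point titration, ~60 µM downward; luminescence read.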
Rab9 prom act: qHTS Assay for Rab9 Promoter Activators; Huh7 Rab9 promoter-luciferase reporter, luminescence, 24 h; Potency, µM (highest dose often 9.22 µM), without a hit: top-dose activation, negative = inhibition, usual class: activators; 320,000 tested, 2.8% active; AID 485297, 2010; also: % of control where 0% means no effect; nearly all actives have a fitted effect of over 60% in size
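Promoter activation is measured as luciferase luminescence in Huh7 cells stably transfected with a Rab9 promoter–luciferase construct, following 24 h compound exposure at 37 °C and 10 min reagent incubation at ambient temperature.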
SMN2 splice up: qHTS Assay for Enhancers of SMN2 Splice Variant Expression; AID 1458, 2008; Potency, µM (series often up to 46.1 µM), inactives show at the highest dose activity change, positive = activation, usual class: activators; 210,000 tested, 2.8% active; HEK293 SMN2-luciferase splicing reporter, luminescence, 30-36 h; also: % of control where 0% means no effect; nearly all actives have a fitted effect of over 55% in size
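HEK293 cells carry an SMN2 minigene-luciferase reporter in which exon 7 inclusion puts luciferase in frame. Cells were seeded at 2000 cells/well, attached for 10-12 hours, then exposed to compounds for 30-36 hours at 37C before ONE-Glo luminescence.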
The depositor's hits bear a star; ? = inconclusive; · = no result shown; [ ] = another dose, or the depositor's remark. Calls follow the shape of the dose curve; as a rule, active = well fitted curve in the direction sought with a large enough effect; inconclusive = small, poorly fitted or top-dose-only effect, or another doubt; inactive = no such curve, though single readings can be large; an effect the other way counts as inactive or inconclusive. Potency is read from the fitted curve at half-maximal effect.

SMILES	NPC1 prom act	ELG1 genotox	ELG1 DNA repair	FLuc modulator	Rab9 prom act	SMN2 splice up
CC1Cc2cc(/C(O)=C3/C(=O)C(=O)N(CCN4CCOCC4)C3c3cccc(O)c3)ccc2O1 (stereo unspecified)	-1.9%	24.8%	?	21.3µM*	0.3%	6.4%
O=C(NCc1ccccc1)Nc1cccn(Cc2c(F)cccc2Cl)c1=O	-11.3%	-0.5%	?	13.5µM*	-9.3%	-26.2%
Cc1cc(C(=O)CSc2nnc(-c3ccco3)o2)c(C)n1Cc1ccco1	0.4%	?	24.4%	?	7.2%	-21.2%
COc1ccc(/C=N/n2c(-c3ccco3)nc3ccccc3c2=O)cc1	1.9%	2.0%	?	-15.4%	-1.5%	-32.0%
CS(=O)(=O)N(Cc1ccccc1)c1ccccc1C(=O)N1CCN(c2ccccc2)CC1	-0.8%	-8.5%	-0.8%	1.6%	1.0%	-16.5%
COc1ccc(CNc2ccc(N3CCOCC3)cc2)cc1	13.0%	-3.4%	?	26.9µM*	?	·
COc1ccc(C(=O)NC2CC2)cc1OC1CCN(C(C)CSC)CC1 (stereo unspecified)	-0.2%	2.2%	14.5%	0.8%	-1.4%	·
COc1ccc(Br)cc1/C=N/NC(=O)c1ccc(COc2ccc3c(c2)CCC3)o1	25.7%	16.6%	?	9.2%	?	23.6%
CSc1ccccc1NC(=O)CN1CC(C)OC(C)C1 (stereo unspecified)	-4.3%	-4.7%	?	1.2%	-8.5%	-11.6%
Cc1ccc(Cl)c2c(N=Nc3ccccc3)c(O)[nH]c12	?	?	?	1.2µM*	?	·
COc1ccccc1CNC(=O)CNC(=O)c1ccc(Br)o1	-2.0%	0.1%	1.1%	-0.2%	5.4%	·
O=C(c1cc(-c2cccc(O)c2)on1)N1CCCCCC1	?	13µM*	?	8.49µM*	-0.5%	·
COc1ccc(NC(=O)CCCN2C(=O)CCn3nc(-c4cn(C)c5ccccc45)cc32)cc1	·	·	·	3.5%	·	·
COc1cccc(OCc2cc(C(=O)N3CCN(C)C(c4ccccc4)C3)no2)c1 (stereo unspecified)	26.3%	6.9%	?	26.9µM*	?	·
N#CCc1nc2n(n1)Cc1ccccc1-2	9.5%	-0.4%	3.1%	-0.9%	-6.4%	-2.7%
N#C/C(=C\c1ccc(O)c([N+](=O)[O-])c1)c1nc2ccccc2s1	-1.6%	-8.7%	-16.4%	13.5µM*	0.2%	-57.8%
C=CCn1c(C)csc1=Nc1ccc(C(C)=O)cc1	?	?	?	19µM*	?	-17.4%
COc1cccc(C(=O)O/N=C(\N)c2ccncc2)c1OC	2.3%	?	?	?	2.0%	25.4%
COc1ccc(N2CCN(C(=O)NCc3cccc(OC)c3)CC2)cc1	-2.9%	-3.8%	-9.4%	-1.9%	6.0%	·
Cc1c(NC(=O)c2cccs2)cccc1NC(=O)c1cccs1	4.8%	1.1%	-14.9%	-5.5%	-3.0%	·
CCC(C)(C(=O)NC1CCCCC1)N(C(=O)CNC(=O)c1ccccc1)c1c(C)n(C)n(-c2ccccc2)c1=O (stereo unspecified)	-1.7%	10.0%	-4.9%	-1.4%	-0.1%	-18.8%
COCCNC(=O)c1ccccc1NC(=O)c1nsc2ccccc12	·	·	·	19µM*	·	·
CCOC(=O)c1c(-c2ccccc2)csc1NC(=O)CSc1nnnn1C	7.6%	-21.8%	4.11µM*	-2.1%	9.7%	-31.1%
CCC1CCCCN1CCCNC(=O)Cn1ncc2c(C)n(Cc3ccccc3Cl)c(C)c2c1=O (stereo unspecified)	-1.6%	1.0%	-0.8%	-1.8%	0.1%	·
O=C(Nc1ccc(Cl)c(S(=O)(=O)N2CCOCC2)c1)c1cc(-c2ccccn2)nc2ccccc12	-5.7%	-9.6%	18.3µM*	-6.3%	-2.1%	-1.3%
SMILES	NPC1 prom act	ELG1 genotox	ELG1 DNA repair	FLuc modulator	Rab9 prom act	SMN2 splice up
Clc1ccc(-c2nnc(C3CCCCC3)o2)cc1	24.1%	?	?	?	30.0%	26.6%
Cc1oc(-c2ccc(-c3ccccc3)cc2)nc1CN(C)C1CCOC1 (stereo unspecified)	?	?	?	9.53µM*	?	·
Nc1nc(NCCO)nc(N2CCCCCC2)c1[N+](=O)[O-]	-5.1%	-3.3%	-2.3%	-1.6%	15.6%	·
CC(=O)Oc1ccc(-c2nc3cc(Cl)ccc3c(=O)o2)cc1	-4.1%	-3.3%	2.2%	-11.5%	6.3%	·
CC1=NN(c2ccccc2)C(=O)/C1=C\c1c(C)[nH]n(-c2ccccc2)c1=O	3.4%	-2.9%	2.0%	?	-0.4%	-21.7%
CCOC(=O)c1cnc(-n2nc(C)cc2C)nc1NC	?	2.8%	-9.7%	?	28.4%	-9.5%
C/C(=N/NS(=O)(=O)c1ccc(Br)cc1)c1ccc(NC(=O)c2ccc(C)o2)cc1	2.5%	-0.5%	26.4%	23.9µM*	6.9%	13.8%
O=C(NNC1=NC2(CCCC2)Cc2ccccc21)c1cccnc1	-3.0%	-4.4%	-6.2%	-1.0%	-13.4%	·
COc1ccc(C(=O)NC(=S)NC(C)(C)C)cc1Br	29.4%	8.7%	?	10.7µM*	?	17.4%
Cc1ccc(-c2cc(-c3n[nH]c(=S)o3)c3ccccc3n2)cc1	-8.3%	-9.7%	-27.6%	19µM*	-8.1%	-63.3%
CCOC(=O)Cn1nnnc1CN(Cc1ccc(OC)cc1)Cc1cc2cc(C)ccc2[nH]c1=O	-9.2%	-5.2%	18.4µM*	-0.1%	-7.0%	-17.4%
O=c1c(N2CCc3ccccc3C2)csc2ccc(F)cc12	·	·	·	6.01µM*	·	·
C=CCn1cnc2c(c1=O)c1nc3ccccc3nc1n2/N=C/c1cccc(OC)c1OC	1.5%	-15.6%	3.26µM*	-4.8%	-3.4%	0.5%
Cc1cccc(NC(=O)c2cccc(C(=O)Nc3cccc(C)c3)c2)c1	2.1%	2.8%	12.5%	-7.5%	-3.0%[1.84 µM]	·
